# Bioassay records as filed in PubChem BioAssay.
# Efflux pump inh: inhibitors of Candida efflux pumps in yeast, primary screen, S. cerevisiae, Nile Red, multiplex. S. cerevisiae Candida pump triplex. inhibition, % at 10 µM. hit rate 0.44% among 330,000;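 active means plate passing quality check with inhibition over a set limit, or well fluorescence over plate mean plus 4 SD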;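 further: Nile Red retained in pooled yeast measured as flow cytometry median fluorescence; 0% = buffer negative control and 100% = Enniatin B positive control; higher means more Nile Red kept so more efflux inhibition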
# Yeast superoxide: reduction of superoxide in aged yeast, primary screen, HTS. hit rate 0.18% among 330,000. S. cerevisiae aged cells, superoxide DHE fluorescence; active compounds read low. superoxide response (% of plate mean), % at 10 µM. AID 2690, 2010;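 active means superoxide response under a set limit, about three screen SD below normal, cut at about 65% in these data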;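 further: yeast aged for seven days with compound at 30 °C before DHE staining; 100% = average MFI of all compound-treated wells on the plate with controls excluded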
# GRK2 inh: compounds blocking aptamer binding on GRK2 – biochemical, human GRK2, bead flow cytometry, HTS, primary screen; FAM-aptamer displacement from GRK2; inhibition of aptamer binding, % at 10 µM; hit rate 0.59% among 330,000; AID 488847, 2010;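 active means inhibition of aptamer binding above 40%, roughly 3 SD of noise, on plates passing a quality check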;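 further: median bead fluorescence of bound FAM aptamer so fluorescent compounds give negative values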
# ATG4B inh: ATG4B protease inhibitors, primary screen, biochemical, fluorescence, uHTS. AID 504462, 2011. ATG4B cleavage of LC3-PLA2, NBD-HPC fluorescence, 1 h. inhibition, % at 8.33 µM. hit rate 0.51% among 340,000; in the data active means inhibition above about 40%
# Numbers without * were called inactive; nt = no result shown. This is a sample that favours compounds with a hit; in the whole collection about 1.6% have one here.
SMILES,Efflux pump inh,Yeast superoxide,GRK2 inh,ATG4B inh
C=CCc1ccc(OCCOc2cccc3ccc(C)nc23)c(OC)c1,0,122,0,1
COc1ccc(/C=N/N2CCN(c3ccccc3)CC2)cc1Br,0,98,0,-2
CN(Cc1ccc(Cl)cc1)C(=O)COC(=O)CSc1ccc([N+](=O)[O-])cc1,0,82,0,-2
CN(CC#CC(O)(c1ccccc1)c1ccccc1)C(C)(C)C,0,65*,1,-2
O=[N+]([O-])c1ccc(CSCc2ccc([N+](=O)[O-])cc2)cc1,nt,nt,nt,4
COc1cc2cc(CCOC(=O)CCCC(=O)O)oc(=O)c2cc1OC,0,96,2,2
CCN(CC)S(=O)(=O)c1ccc(N2CCCC2)c(NC(=O)c2ccc(OC)cc2OC)c1,0,103,2,-10
CCOP(=O)(OCC)C(NC(=O)C(F)(F)F)c1ccccc1 (configuration not stated),0,93,64*,11
O=C1OC(c2ccccc2)Sc2ccccc21 (configuration not stated),nt,nt,nt,48*
c1ccc(C2CCCN(Cc3nc(CC4CC4)no3)CC2)cc1 (configuration not stated),0,103,0,1
CC(NC(=O)C1CCC(CNS(=O)(=O)c2ccccc2)CC1)c1ccc2c(c1)OCCO2 (configuration not stated),0,102,3,nt
CC1(C)CC(=O)C(CC(=O)NC2CCCc3ccccc32)C(=O)C1 (configuration not stated),0,96,7,10
COc1ccccc1-c1noc(CCC(=O)NC2CCCCC2)n1,0,85,0,-1
CSc1nsc(/C=C/Nc2ccc(F)cc2F)c1C#N,0,107,98*,2
O=C(N/N=C/c1cccc(C(F)(F)F)c1)c1ccc(O)cc1,0,63*,2,-1
O=Cc1coc2c(ccc3ccccc32)c1=O,1.9*,104,80*,nt
Oc1c(Br)cc(/C=N/n2c(-c3ccccc3)n[nH]c2=S)c(Br)c1O,0,111,5,nt
CCOC(=O)Cc1csc(NC(=O)c2ccc(N3CCOCC3)cc2[N+](=O)[O-])n1,0,109,5,-5
COc1cccc(-c2c(C(=O)N/N=C/c3sccc3C)nnn2-c2nonc2N)c1,0,100,1,-15
O=S(=O)(NCc1ccccc1)c1ccccc1NCCc1ccccc1,0,52*,1,1
O=C(O)c1ccccc1Nc1cc(Cl)c2nonc2c1[N+](=O)[O-],0,113,2,4
Cc1ccc(-n2sc3ccccc3c2=O)cc1S(=O)(=O)N1CCCCC1,2.4*,109,0,-6
CC1=C/C(=C\c2ccc(Br)o2)C(=O)O1,0,123,96*,4
O=C1C(=Cc2ccc(Br)o2)C(=O)c2ccccc21,0,110,7,69*
CCC(C)(O)c1[nH]c2ccc(C#N)cc2c1C (configuration not stated),0,100,0,8
SMILES,Efflux pump inh,Yeast superoxide,GRK2 inh,ATG4B inh
COc1ccc(CCNC(=O)CC2SC(=NCCc3ccccc3)NC2=O)cc1 (configuration not stated),0,90,2,-4
COc1ccc2nc(C)cc(SCC(=O)NNC(=O)COc3ccccc3)c2c1,0,100,2,-7
Cc1cccn2c(=O)c3cc(C(=O)N4CCCCC4C)sc3nc12 (configuration not stated),1,111,4,4
N#Cc1c(SCC(=O)Nc2nncs2)sc2c(O)cc(=O)[nH]c12,0,101,41*,19
O=C(Oc1ccc2cc(Br)ccc2c1)N1CCCCCC1,0,58*,0,nt
Cc1nc(N2CCN(c3ccccn3)CC2)c2c(C)c(C(=O)N3CCN(c4ccc(F)cc4)CC3)sc2n1,0.5*,104,0,0
Cc1c(Cc2ccccc2)sc(/N=C/c2c(O)ccc3ccccc23)c1C(N)=O,0,108,1,52*
Cc1cc(N/N=C/c2ccc(N(C)C)cc2)nc(NCc2ccccc2)n1,0,94,1,-3
O=C(/C=C/c1ccco1)N1CCN(S(=O)(=O)c2ccccc2)CC1,0,115,78*,-6
Cc1ccc(C)c(N2CCN(S(=O)(=O)c3c(C)noc3/C=C/N(C)C)CC2)c1,0.8*,95,2,7
